Bioassay records (PubChem)
Sampled rows, rich in hits. Any-hit rate of the full collection: about 3.4%.
FBW7 activator = activators of human E3 ligase FBW7. normalized activity (activation), % at 26.1 µM. 650,000 compounds, 0.13% hits. AlphaScreen FBW7–phospho-cyclin E peptide binding, activator screen. Q969H0. AID 1259310; in the data active = normalized activity above about 1.9%;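 note: purified mutant Fbw7 with reduced substrate affinity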
GPR151 activ = activators of human GPR151; Q8TDV0; PathHunter beta-arrestin GPR151 cells, luminescence; activation, % at 11.2 µM; 650,000 compounds, 1% hits; AID 1508602; in the data active = activation above about 4.9%;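 note: 0% = median of compound wells and 100% = cells with positive control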
Target sequence (Q8TDV0 whole entry, looked up): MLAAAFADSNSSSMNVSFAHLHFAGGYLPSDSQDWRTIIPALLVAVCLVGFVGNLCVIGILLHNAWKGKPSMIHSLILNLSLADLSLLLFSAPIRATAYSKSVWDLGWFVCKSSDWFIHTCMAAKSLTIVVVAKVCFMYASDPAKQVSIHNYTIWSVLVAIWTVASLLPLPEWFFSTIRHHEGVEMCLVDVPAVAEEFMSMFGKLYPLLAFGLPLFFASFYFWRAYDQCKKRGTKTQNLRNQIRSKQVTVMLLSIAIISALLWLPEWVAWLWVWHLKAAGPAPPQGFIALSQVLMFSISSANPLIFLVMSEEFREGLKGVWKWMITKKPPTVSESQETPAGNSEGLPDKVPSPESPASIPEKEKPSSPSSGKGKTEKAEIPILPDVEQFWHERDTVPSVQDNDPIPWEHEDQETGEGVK
MITF inh = human MITF inhibition, primary screen. AlphaScreen MITF homodimerization, bead proximity signal. inhibition, % at 2.6 µM. 650,000 compounds, 0.91% hits; in the data active = inhibition above about 50%;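 note: 0% = vehicle wells with protein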
TEAD-YAP block = TEAD-YAP interaction inhibition; HEK-TIYL cells, TEAD-Gal4/YAP UAS-luciferase luminescence; inhibition, % at 9.12 µM; 640,000 compounds, 1.4% hits; AID 1259422; in the data active = inhibition above about 32%;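 note: 0% = median of test compound wells and 100% = reference inhibitor wells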
Active calls of the source: *.

SMILES | FBW7 activator | GPR151 activ | MITF inh | TEAD-YAP block
CC1=CC(C)(C)N2C(=O)C(=O)c3cc(OS(=O)(=O)c4ccc(C)cc4)cc1c32 | -0.6 | -0.3 | 31.6 | 12.2
CC(C)(C)c1ccc(-c2nc3cc(NC(=O)c4ccc(-c5cccc([N+](=O)[O-])c5)o4)ccc3o2)cc1 | 0.0 | 1.2 | -13.4 | 34.0*
Cc1ccc(OCC(=O)Nc2sc3c(c2C(N)=O)CCCC3)c(C)c1 | -0.1 | 1.0 | -2.6 | -5.9
Cc1ccccc1OCc1nn2c(-c3ccncc3)nnc2s1 | 1.4 | -0.8 | 13.3 | 1.2
c1ccc(-n2cnc3c(Nc4ccc5c(c4)OCO5)nc(Nc4ccc(-n5ccnc5)cc4)nc32)cc1 | 0.0 | 1.0 | 18.0 | 42.9*
CCCCNc1nc(SCC(=O)Nc2ccc(OCC)cc2)nc2ccccc12 | 0.1 | 0.7 | 1.8 | 17.1
Cc1ccc(/C=C2\N=C(c3cc([N+](=O)[O-])ccc3Cl)OC2=O)cc1 | -0.1 | -1.3 | 0.8 | -1.9
CCC1=C[C@@H]2CN(C1)Cc1c([nH]c3ccccc13)[C@@](C(=O)OC)(c1cc3c(cc1OC)N(C)[C@H]1[C@@](O)(C(=O)OC)[C@H](OC(C)=O)[C@]4(CC)C=CCN5CC[C@]31[C@@H]54)C2 | 0.0 | -0.5 | 19.0 | 65.3*
CC(C)NC(=O)c1ccccc1NS(=O)(=O)Cc1ccccc1 | 0.8 | 0.4 | 13.8 | 15.0
O=C(NCCO)Nc1ccc2nc(-c3ccco3)c(-c3ccco3)nc2c1 | -1.3 | 0.0 | 88.6* | 8.0
Cc1ccc(/C(N)=N/OC(=O)COc2ccc(Br)cc2C)cc1 | 0.1 | -0.4 | 1.5 | 0.5
Cc1cc(Nc2ccccc2)nc(Nc2ccc(N3CCOCC3)cc2)n1 | -0.1 | 3.5 | 12.6 | 35.1*
COc1ccc(CNc2ccc3ncc(-c4ccncc4)n3n2)cc1 | -0.2 | -0.4 | -1.4 | 65.8*
O=S(=O)(c1ccc(F)cc1)N1CCN(c2cc(-n3ccnc3)ncn2)CC1 | 0.0 | 1.2 | -11.0 | -3.6
COc1ccc2nc(Nc3nc(-c4cccnc4)cs3)sc2c1 | -0.1 | 0.0 | 14.3 | 3.8
COc1cc(/C=C(/C#N)C(=O)Nc2ccc(O)cc2)cc(I)c1O | -0.1 | 0.3 | -6.9 | 50.3*
COc1ccccc1Nc1nc(-c2cc3ccccc3oc2=O)cs1 | 0.5 | 0.0 | 12.6 | 42.6*
CCN(CC)Cc1c(C(=O)N/N=C/c2ccc(O)c([N+](=O)[O-])c2)nnn1-c1nonc1N | -0.2 | -0.9 | 74.7* | 11.7
CCOc1ccc(-n2c(-c3ccccc3)csc2=NC(C)=O)cc1 | 0.1 | -1.1 | -1.0 | -4.8
O=C(CC(=O)c1c[nH]c2ccccc12)c1ccccc1 | 0.2 | 1.7 | 15.6 | -10.1
COc1cccc(/C=N/NC(=O)c2cc(-c3ccc(C)o3)[nH]n2)c1O | 0.4 | -0.8 | 40.6 | 22.0
O=C(Oc1cccc(-c2cnc3ccccc3n2)c1)c1ccco1 | -0.3 | -0.7 | 1.6 | 42.9*
N[C@H](Cc1cc(F)cc(F)c1)c1nc2ccc(-c3ccncc3)cc2[nH]1 | -1.4 | -0.1 | 6.7 | -5.9
O=C(NCCOc1ccccc1)c1csc(Nc2ccc(N3CCOCC3)cc2)n1 | -0.1 | 2.5 | -127.4 | 39.4*
CC(C)(C)c1ccc(NC(=O)c2scc3c2CCCC3)cc1 | 0.0 | -0.2 | -17.3 | 32.8*
SMILES | FBW7 activator | GPR151 activ | MITF inh | TEAD-YAP block
COc1cc(OC)cc(-c2cc3nc4c(c(NCc5cccnc5)n3n2)CCC4)c1 | -0.1 | -0.5 | -3.8 | 44.7*
Cc1cc(N2CCCC2)c(C)cc1C=O | 0.0 | 3.0 | 2.8 | -11.4
CN1CCN(C(c2cccnc2)c2ccc3cccnc3c2O)CC1 (stereo not drawn) | -0.3 | 0.3 | 33.5 | -0.5
CCCc1cc(N2CCN(c3ccc(C(C)=O)cc3)CC2)n2cnnc2n1 | -0.2 | -1.0 | 4.8 | 41.5*
COC(=O)c1c(C)oc2ccc(N(C(=O)c3ccc([N+](=O)[O-])cc3)S(=O)(=O)c3ccc(C)cc3)cc12 | -0.1 | 0.0 | 21.4 | 58.5*
CCOC(=O)c1c(NC(=O)/C=C/C(=O)O)sc2c1CC(C)(C)OC2 | -0.1 | 0.6 | 0.5 | 8.0
COc1ccccc1C(=O)Nc1ccc2c(c1)C(=O)Nc1cc(Cl)ccc1O2 | 0.0 | 0.2 | -0.9 | 6.8
Cn1cc(-c2ccc3cnc(Nc4ccc(-n5cnc(N6CCOCC6)n5)cc4)nc3c2-c2ccccc2)cn1 | -0.1 | -0.3 | 13.2 | 97.6*
O=C1CC(C(=O)Nc2ccc(-c3cn[nH]c3)cc2)Cc2ccccc21 (stereo not drawn) | 0.0 | 0.1 | -7.9 | 34.5*
c1ccc(Nc2nc(Nc3cccnc3)nc3c2ncn3-c2ccccc2)cc1 | 0.3 | -1.8 | 15.1 | 34.5*
COc1ccc(CN2CCN(S(=O)(=O)c3ccccc3[N+](=O)[O-])CC2)cc1 | -0.1 | -0.1 | 37.8 | 3.7
Cc1cc(OCCn2ccnc2)ccc1Cl | -0.1 | 1.9 | 13.7 | -0.6
CN1C(=O)/C(=C/c2ccccc2O)NC1=S | 0.5 | -1.1 | 1.1 | 15.5
O=C1C[C@@H](c2ccccc2)Oc2cc(O)cc(O)c21 | 0.2 | -2.7 | -13.2 | -20.7
O=C(CNc1ccc(I)cc1)N/N=C/c1ccc(O)cc1O | -0.2 | -0.9 | 9.8 | 55.9*
CC[C@]1(O)C[C@H]2CN(CCc3c([nH]c4ccccc34)[C@H](C)[C@H]2c2cc3c(cc2OC)N(C)[C@H]2[C@@](O)(C(=O)OC)[C@H](C)[C@]4(CC)C=CCN5CC[C@]32[C@@H]54)C1 | 0.0 | 1.4 | 24.8 | 64.9*
Cc1ccc(-c2cnc3c(NC4CCC(O)CC4)nccn23)cc1 (stereo not drawn) | 0.3 | 0.6 | -7.1 | 3.0
